Test results reported in PubChem BioAssay AID1239 (SRMLSC, 2008).
In all, about 190,000 compounds went through this assay and about 3,100 (1.6%) were called active. The list comes from a sample in which actives are over-represented; it also holds similar structures and randomly drawn compounds. A number with no mark means an inactive call. No stated cut-off is given here; in the data, active means fold change above about 3.3; inconclusive means no clear call, values can overlap the other calls; inactive means below that.

Assay: activators of NF-kB expression in neurons, primary screen, cell-based, HTS (AID 1239)
Conditions: human neuronal cells, NF-kB reporter expression; at 12.5 µM; stronger effect = higher value

Q: Which fold change does the source give for `CCOc1ccc2cc(C#N)c(SCC(=O)OC)nc2c1` here?
A: 5.87 (active)

Q: With `COc1ccc(-c2nc3cnccn3c2NC(C)(C)CC(C)(C)C)cc1O` as the molecule, how does the fold change read?
A: 0.68

Q: Which fold change does the source give for `COCCSc1nnc(NC(=O)c2cc(OC)c(OC)cc2[N+](=O)[O-])s1` here?
A: 1.11

Q: For `Cc1cccc(NC(=O)/C=C/c2ccc3c(c2)OCO3)n1`, which fold change is on record?
A: 8.04 (active)

Q: Which fold change does the source give for `CCN1CCN(CC(=O)Nc2sc3c(c2C#N)CCC3)CC1` here?
A: 1.03

Q: Which fold change does the source give for `CCCCCC(=O)Nc1ccc(C(=O)N/N=C/c2ccc([N+](=O)[O-])cc2)cc1` here?
A: 1.05

Q: With `CC(=O)Nc1cc2ccc(OC(C)=O)cc2oc1=O` as the molecule, how does the fold change read?
A: 1.34

Q: Which fold change does the source give for `CCN(CC)C(=O)c1sc2nc(-c3ccccc3)ccc2c1N` here?
A: 7.06 (active)

Q: For `O=C(NCc1ccccc1)C1=C[C@@H](c2ccc(C(F)(F)F)cc2)C[C@@H](OCc2ccc(CO)cc2)O1`, which fold change is on record?
A: 0.94

Q: With `CC(=O)Nc1cccc(-c2csc(Nc3cccc(C)n3)n2)c1` as the molecule, how does the fold change read?
A: 8.2 (active)

Q: With `CCN(CC)c1ccc2oc(=O)c(C)nc2c1` as the molecule, how does the fold change read?
A: 0.65

Q: With `CN1CCN(Cc2nc3c(c(=O)n(C)c(=O)n3C)n2Cc2cccc3ccccc23)CC1` as the molecule, how does the fold change read?
A: 3.6 (active)

Q: Which fold change does the source give for `CCCN(CCC)c1ccc(C(O)c2nnc(-c3ccccc3)o2)cc1` (stereo not given) here?
A: 1.05

Q: With `OCCC1CN(Cc2ccc3nsnc3c2)CCN1C1CCCCC1` (stereo not given) as the molecule, how does the fold change read?
A: 0.99

Q: With `Cc1ccccc1OCCC(=O)Nc1c(C)n(C)n(-c2ccccc2)c1=O` as the molecule, how does the fold change read?
A: 0.99

Q: With `O=C(Nc1nc(-c2ccc(-c3ccccc3)cc2)cs1)c1cnccn1` as the molecule, how does the fold change read?
A: 1.35

Q: For `CC(C)CNC(=O)c1cc(-c2ccc(Br)cc2)on1`, which fold change is on record?
A: 0.98

Q: With `Cc1cc(NC(=O)CSc2nc3ccccc3n2CC(C)C)no1` as the molecule, how does the fold change read?
A: 1.74

Q: With `Cc1nc(N2CCC(C)CC2)c2c(C)c(C(=O)Nc3cc(F)ccc3C)sc2n1` as the molecule, how does the fold change read?
A: 0.88

Q: With `COc1cc(C(=O)OCc2ccc([N+](=O)[O-])cc2)cc(OC)c1OC` as the molecule, how does the fold change read?
A: 1.05

Q: With `Cc1ccccc1NC(=O)Cn1c(=O)n(CC2CCCO2)c(=O)c2ccccc21` (stereo not given) as the molecule, how does the fold change read?
A: 0.98

Q: With `CN(C)c1ccnc2sc(C(=O)c3ccccc3)c(N)c12` as the molecule, how does the fold change read?
A: 3.79 (active)

Q: For `CN(C)c1nccc(NCc2ccccc2)c1C#N`, which fold change is on record?
A: 1.55

Q: With `O=C(NC1CCCC1)C(c1ccc(N2CCOCC2)cc1)N(C(=O)c1ccco1)c1ccccc1F` (stereo not given) as the molecule, how does the fold change read?
A: 1.05

Q: With `O=c1[nH]n2c(-c3ccccc3)nc(O)c2c2ccccc12` as the molecule, how does the fold change read?
A: 1.02

Q: With `O=C(O)c1ccc(N=NN2CCOCC2)cc1` as the molecule, how does the fold change read?
A: 1.3

Q: With `COc1cc(/C=N/O)ccc1OCc1ccc([N+](=O)[O-])cc1` as the molecule, how does the fold change read?
A: 6.35 (active)

Q: With `CCCC(=O)Nc1ccc(C(=O)N/N=C/c2ccc[nH]2)cc1` as the molecule, how does the fold change read?
A: 6.81 (active)

Q: Which fold change does the source give for `CNc1nccc(-c2ccc(Cl)cc2)c1C#N` here?
A: 1.47

Q: For `N/C(=N\OC(=O)/C=C/c1ccccc1)c1ccc(Br)cc1`, which fold change is on record?
A: 1.46

Q: Which fold change does the source give for `Cc1ccc(-n2cc3ccc([N+](=O)[O-])cc3n2)cc1` here?
A: 9.31 (active)

Q: Which fold change does the source give for `CC(NC(=O)Nc1ccc2c(c1)OCO2)c1ccncc1` (stereo not given) here?
A: 1.61

Q: For `CCCC(O)(CCC)C(=O)NN(C(=O)CCl)c1cccc(C)c1`, which fold change is on record?
A: 0.5

Q: With `CCCCCc1ccc(-c2ccc(C(=O)O)cc2)nc1` as the molecule, how does the fold change read?
A: 6.88 (active)

Q: Which fold change does the source give for `CC1CN(CCOc2ccccc2[N+](=O)[O-])CC(C)O1` (stereo not given) here?
A: 1.22

Q: For `COc1ccccc1-n1ccnc1SCC(=O)NC(C)(C)C`, which fold change is on record?
A: 1.09

Q: With `c1ccc(Nc2nc(-c3ccncc3)cs2)nc1` as the molecule, how does the fold change read?
A: 7.4 (active)

Q: With `COc1ccc(/C=C2\CCc3ccccc3C2=O)c(OC)c1OC` as the molecule, how does the fold change read?
A: 1.7

Q: For `Cc1cc(C(C)(C)C)cc(C)c1N`, which fold change is on record?
A: 1.01

Q: With `COc1cccc(NC(=O)CS(=O)(=O)c2cn(CC(=O)N3CCOCC3)c3ccccc23)c1` as the molecule, how does the fold change read?
A: 0.88

Q: For `Cc1occc1C(=O)N1CCCc2ccccc21`, which fold change is on record?
A: 1.12

Q: Which fold change does the source give for `O=C(N/N=C/c1ccc(OCC2COCCO2)cc1)c1ccc(Br)cc1` (stereo not given) here?
A: 0.81

Q: Which fold change does the source give for `CC(C)N1CCC(=NNc2ccc([N+](=O)[O-])cc2S(=O)(=O)N2CCOCC2)CC1` here?
A: 1.19

Q: For `COc1ccc(-c2nnc(SCC(=O)c3cccs3)o2)c(OC)c1`, which fold change is on record?
A: 5.16 (active)

Q: Which fold change does the source give for `COc1ccc(-c2nc(-c3ccccc3)no2)c(OC)c1` here?
A: 1.5

Q: With `Cc1ccc(-c2nc3ccccc3[nH]2)cc1NC(=O)c1sc2ccccc2c1Cl` as the molecule, how does the fold change read?
A: 0.76

Q: For `Cc1noc(C)c1/C=N/Nc1ccc2ccccc2n1`, which fold change is on record?
A: 4.12 (active)

Q: With `Cc1cc(C)nc(NNC2=CC(=O)CC(C)(C)C2)n1` as the molecule, how does the fold change read?
A: 1.06

Q: For `COc1ccc(-c2ccc(CCC(=O)O)n2-c2ccc(O)cc2)cc1`, which fold change is on record?
A: 0.84

Q: Which fold change does the source give for `O=C(CSc1cccc[n+]1[O-])c1ccc(Cl)cc1` here?
A: 1.21

Q: For `Cc1cc(C(=O)NCCCc2ccccc2)no1`, which fold change is on record?
A: 1.33

Q: Which fold change does the source give for `COc1cccc(OC)c1C(=O)Nc1ccc(N2CCCCC2)cc1` here?
A: 0.92

Q: With `O=C(Nc1nnc(CCc2ccccc2)s1)C1CCCO1` (stereo not given) as the molecule, how does the fold change read?
A: 1.38

Q: With `Cc1ccc(NC(=O)NC2CCCCC2)cc1S(=O)(=O)N1CCOCC1` as the molecule, how does the fold change read?
A: 1.06

Q: With `CCS(=O)(=O)Nc1ccc(C2=NN(C(C)=O)C(c3cccs3)C2)cc1` (stereo not given) as the molecule, how does the fold change read?
A: 1.16

Q: With `CC(=O)C1(C)N(O)C(C)(C)C(c2cccs2)=[N+]1[O-]` (stereo not given) as the molecule, how does the fold change read?
A: 0.95

Q: Which fold change does the source give for `O=C(Cc1cccc2ccccc12)NCCC1=CCCCC1` here?
A: 1.12

Q: Which fold change does the source give for `CCN1CCN(c2ccc([N+](=O)[O-])cc2C(=O)c2ccc(Cl)cc2)CC1` here?
A: 1.37

Q: With `CSc1ccccc1NC(=O)CN(C)CC(=O)Nc1ccc(Cl)cc1[N+](=O)[O-]` as the molecule, how does the fold change read?
A: 1.29

Q: Which fold change does the source give for `c1ccc(Nc2nc(N3CCOCC3)c3ccccc3n2)cc1` here?
A: 0.6

Q: With `CCOC(=O)N1CCN(C(=O)CSc2nc(C)nc3c2c(=O)n(C)c(=O)n3C)CC1` as the molecule, how does the fold change read?
A: 0.96

Q: For `CCCC(=O)Nc1cccc(-c2cn3ccsc3n2)c1`, which fold change is on record?
A: 1.3

Q: For `COc1ccc(-c2noc(-c3ccc(C)cc3)n2)cc1`, which fold change is on record?
A: 5.86 (active)

Q: Which fold change does the source give for `Cc1nnc(SCCCCSc2nnc(C)c(=O)[nH]2)[nH]c1=O` here?
A: 1.03

Q: Which fold change does the source give for `Cc1ccc(-c2cn3cc(C)ccc3n2)cc1` here?
A: 0.56

Q: Which fold change does the source give for `CSc1nc2c(c(=O)[nH]1)C(c1cccc(Cl)c1Cl)CC(=O)N2` (stereo not given) here?
A: 1.18

Q: Which fold change does the source give for `Cc1ccc(-c2cn3cc([N+](=O)[O-])ccc3n2)cc1` here?
A: 4.75 (active)

Q: For `COc1ccc(C(=O)/C=C/Nc2ccccn2)cc1`, which fold change is on record?
A: 2.22

Q: For `COc1ccc(-c2cn3ccsc3n2)cc1`, which fold change is on record?
A: 5.24 (active)

Q: For `Cc1cc(C(=O)N/N=C\C(Br)=C\c2ccccc2)c(C)o1`, which fold change is on record?
A: 1.27

Q: With `CCSc1nnc(NC(=O)Cc2ccccc2OC)s1` as the molecule, how does the fold change read?
A: 1.18

Q: Which fold change does the source give for `CCOc1ccc2nc(NCCNS(=O)(=O)c3ccccc3)c(C#N)cc2c1` here?
A: 1.4

Q: With `CC(C)(C)C1CCC(C(=O)Nc2cccnc2)CC1` (stereo not given) as the molecule, how does the fold change read?
A: 0.97

Q: Which fold change does the source give for `NC(N)=N/N=C/c1ccc(Cl)c([N+](=O)[O-])c1` here?
A: 1.03

Q: With `O=c1oc(/C=C/c2ccccc2)nc2ccccc12` as the molecule, how does the fold change read?
A: 4.63 (active)

Q: With `Cc1nc2cc(NC(=O)NCc3ccccc3)ccc2o1` as the molecule, how does the fold change read?
A: 1.54

Q: For `COc1cc(NC(=S)NCc2ccc(S(N)(=O)=O)cc2)cc(OC)c1`, which fold change is on record?
A: 1.03

Q: For `Cn1nnc2cc(C(=O)NCCC3=CCCCC3)ccc21`, which fold change is on record?
A: 3.75 (active)

Q: With `COc1ccccc1Cn1c(C)nnc1-c1cnn(C)c1N` as the molecule, how does the fold change read?
A: 1.41

Q: Which fold change does the source give for `O=c1nc(N/N=C/c2ccco2)cn[nH]1` here?
A: 1.22

Q: With `O=C(NCCC1=CCCCC1)C1CCN(Cc2cnn(-c3ccccc3)c2-n2cccc2)CC1` as the molecule, how does the fold change read?
A: 0.8

Q: Which fold change does the source give for `O=C(NCCc1ccccc1)c1ccc(OCCOc2ccccc2)cc1` here?
A: 1.27

Q: For `Cn1cc(-c2ccccc2)cc(C#N)c1=O`, which fold change is on record?
A: 1.11

Q: With `Brc1ccc(C2CC(c3ccccc3)=Nc3ccccc3N2)cc1` (stereo not given) as the molecule, how does the fold change read?
A: 3.44 (active)

Q: With `O=C(O)Cc1sc(-c2ccc(C(=O)O)cc2)nc1-c1ccccc1` as the molecule, how does the fold change read?
A: 1.21

Q: Which fold change does the source give for `Cn1cc(Cl)c(C(=O)NNC(=S)Nc2cccc(Cl)c2)n1` here?
A: 1.46

Q: Which fold change does the source give for `CC1=NN(c2ccccc2)C(=O)C1C(=O)c1ccc([N+](=O)[O-])cc1` (stereo not given) here?
A: 0.91

Q: With `O=C(NCc1cccnc1)c1nc(-c2cccs2)no1` as the molecule, how does the fold change read?
A: 1.23

Q: With `CCOc1cc(NC(=S)NCc2ccco2)c(OCC)cc1NC(=O)c1ccco1` as the molecule, how does the fold change read?
A: 1.12

Q: For `c1cnc(Nc2nc(-c3ccc4ccccc4c3)cs2)nc1`, which fold change is on record?
A: 2.23

Q: With `Cn1c(-c2ccco2)nc2cc3ccccc3cc21` as the molecule, how does the fold change read?
A: 6.6 (active)

Q: With `N#C/C(=C\c1ccc(-c2cccc([N+](=O)[O-])c2)o1)C(=O)NCCN1CCOCC1` as the molecule, how does the fold change read?
A: 1.14

Q: With `COc1cc(S(=O)(=O)N2CCOCC2)ccc1NC(=O)COc1ccc(N(C)S(=O)(=O)c2ccc(C)cc2)cc1` as the molecule, how does the fold change read?
A: 0.76

Q: Which fold change does the source give for `COc1ccc(NS(=O)(=O)c2cc(NC(=O)C3CCCCC3)ccc2N2CCOCC2)cc1` here?
A: 0.72

Q: For `O=C1/C(=C/c2cccs2)CCC1C1CCCC1` (stereo not given), which fold change is on record?
A: 5.68 (active)

Q: With `Cc1ncc(CC(=O)n2cc(C(=O)c3cc(Cl)ccc3O)cn2)s1` as the molecule, how does the fold change read?
A: 0.9

Q: For `CCCCCCOc1ccc(OC(=O)c2cccnc2)cc1`, which fold change is on record?
A: 5.55 (active)

Q: With `CC1CN/C(=C\C(=O)c2ccc(Br)cc2)C(=O)N1` (stereo not given) as the molecule, how does the fold change read?
A: 4.31 (active)

Q: For `Cc1ccc(-c2cn(S(=O)(=O)c3cccc([N+](=O)[O-])c3)nc2N)cc1`, which fold change is on record?
A: 1.2

Q: For `O=C(c1ccc2c(c1)N(Cc1ccc(F)cc1)C(=O)c1ccccc1S2(=O)=O)N1CCN(c2ccccn2)CC1`, which fold change is on record?
A: 0.68

Q: For `COc1ccc2[nH]c(=O)c(-c3noc(-c4ccc(F)cc4)n3)cc2c1`, which fold change is on record?
A: 1.09

Q: Which fold change does the source give for `OCCNCc1cccc(OCc2ccccc2Cl)c1` here?
A: 0.98

Q: With `CCOC(=O)CSc1nnc(-c2ccc([N+](=O)[O-])cc2)o1` as the molecule, how does the fold change read?
A: 1.11

Q: For `CC(C)(C)C(=O)CN1C2=NCCN2c2ccccc21`, which fold change is on record?
A: 1.09

Q: Which fold change does the source give for `Cc1ccnc(N2CCCC(C(=O)Nc3cc(F)ccc3C)C2)n1` (stereo not given) here?
A: 1.14
